# Laboratory results reported in PubChem BioAssay (Tox21).
# A number with no mark means an inactive call. A call without a number means that no potency is given here. The source made the active and inactive calls. Unless noted, calls follow the shape of the dose curve; as a rule, active = well fitted curve in the direction sought with a large enough effect in the repeat runs; inconclusive = weak or mixed curves; inactive = no such curve, though single readings can be large; an effect the other way counts as inactive or inconclusive.
# Columns and labels:
# [1] = qHTS assay for small molecule agonists of the p53 signaling pathway (AID 651631; calls by dose curve; also: nearly all actives have a fitted effect of over 15% in size; also: potency is read from the fitted curve at half-maximal effect)
# Summary of the method: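 We treat p53RE-bla HCT-116 cells with compounds for 16 h at 37 °C, add LiveBLAzer B/G FRET substrate for 2 h at room temperature, and measure fluorescence intensity.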
# [2] = qHTS assay for small molecules that induce genotoxicity in human embryonic kidney cells expressing luciferase-tagged ATAD5 (AID 651632); also: nearly all actives have a fitted effect of over 15% in size
# Summary of the method: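 ATAD5-luc HEK293T, 2,000 cells/well; cpd or DMSO pin-transferred; 16 hr, 37C/5% CO2; Amplite 30 min RT; luminescence.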
# [3] = qHTS assay for small molecule agonists of the p53 signaling pathway - cell viability (AID 651633; calls by dose curve;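 also: p53RE-bla HCT reporter cells with a stable beta-lactamase p53 reporter; series mostly up to about 83 µM; nearly all actives have a fitted effect of over 30% in size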)
# Summary of the method: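 p53RE-bla cells were treated with compound for 16 hours at 37 C. Cytotoxicity was then measured as CellTiter-Glo luminescence after 30 min at room temperature.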
# [4] = qHTS assay for small molecules that induce genotoxicity in human embryonic kidney cells expressing luciferase-tagged ATAD5 - cell viability (AID 651634; calls by dose curve; also: nearly all actives have a fitted effect of over 25% in size)
# Summary of the method: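 Fluorescence from CellTiter-Fluor, reporting protease activity within live cells, served as the viability read-out. HEK293T cells carrying luciferase-tagged ATAD5 had been treated with compound for 15.5 hr at 37C.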
# [5] = qHTS assay for small molecule disruptors of the mitochondrial membrane potential - cell viability (AID 720634; calls by dose curve;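 also: human HepG2 liver cancer cells; series mostly up to about 83 µM; nearly all actives have a fitted effect of over 20% in size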)
# Summary of the method: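 Cells: HepG2, 2,000/well, attached overnight. Compound 1 hr, 37 C/5% CO2. +m-MPI dye, +CellTiter-Glo 30 min RT. Readout: luminescence (ATP).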
# [6] = qHTS assay to test for compound auto fluorescence at 535 nm (green) in HepG2 cells (AID 720675)
# [7] = qHTS assay to test for compound auto fluorescence at 460 nm (blue) in HEK293 cells (AID 720678)
# Summary of the method: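 Triamterene serves as the blue fluorophore standard. Compound signal at 405/460 nm is read in HEK293 wells (2,000 cells, 10% dialyzed FBS) after overnight treatment at 37C.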
# [8] = qHTS assay to test for compound auto fluorescence at 590 nm (red) in HEK293 cells (AID 720679)
# Summary of the method: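 We plated HEK293 cells in 10% dialyzed FBS medium, let them adhere for 4-5 hr, then added 23 nL compound. Overnight at 37C and 5% CO2 preceded fluorescence measurement at 540/590nm.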
# [9] = qHTS assay to test for compound auto fluorescence at 535 nm (green) in HEK293 cells (AID 720680)
# [10] = qHTS assay to test for compound auto fluorescence at 460 nm (blue) in HEK293 cell free culture (AID 720681)
# Summary of the method: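 Compounds were added to cell-free DMEM with 10% FBS and fluorescence read directly. The blue channel used 405 nm excitation and 460 nm emission, with triamterene as the reference fluorophore.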
# [11] = qHTS assay to test for compound auto fluorescence at 535 nm (green) in HEK293 cell free culture (AID 720682)
# Summary of the method: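 Green-channel intensity (Ex/Em 485/535 nm) was recorded from compound-treated wells containing only DMEM with 10% FBS. Fluorescein provided the equivalency standard.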
# [12] = qHTS assay to test for compound auto fluorescence at 590 nm (red) in HEK293 cell free culture (AID 720683)
# Summary of the method: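 Cell-free wells of DMEM with 10% FBS received compound, and intrinsic fluorescence was read at excitation/emission 540/590 nm. Values expressed as equivalence to Rose Bengal sodium.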
# [13] = qHTS assay to test for compound auto fluorescence at 590 nm (red) in HepG2 cell free culture (AID 720684)
# Summary of the method: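 Compounds are added to culture medium (MEM, 10% FBS) lacking cells, then fluorescence is read at excitation 540 nm, emission 590 nm, with Rose Bengal sodium as the equivalency standard.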
# [14] = qHTS assay to test for compound auto fluorescence at 460 nm (blue) in HepG2 cell free culture (AID 720685)
# Summary of the method: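 Compound (23 nL) or DMSO pinned into cell-free MEM with 10% FBS; blue fluorescence read at 405/460 nm excitation/emission, expressed as auto-fluorescence equivalency to triamterene.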
# [15] = qHTS assay to test for compound auto fluorescence at 535 nm (green) in HepG2 cell free culture (AID 720686)
# [16] = qHTS assay to test for compound auto fluorescence at 460 nm (blue) in HepG2 cells (AID 720687)
# Summary of the method: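 HepG2 cells in MEM with 10% FBS, attached overnight at 37 C, were exposed to compound or DMSO for 1 hr at 37 C, 5% CO2. Blue fluorescence was read at 405/460 nm, with triamterene as reference fluorophore.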
# [17] = qHTS assay to test for compound auto fluorescence at 590 nm (red) in HepG2 cells (AID 720674)
# Summary of the method: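 Seeding: 2,000 HepG2 cells/well, MEM/10% FBS, overnight 37 C. Dosing: compound vs DMSO. Incubation: 1 hr, 37 C, 5% CO2. Read: fluorescence 540 ex/590 em, Rose Bengal sodium as red reference.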
# [18] = biological target: Glucocorticoid receptor (Homo sapiens) (UniProt P04150); experiment: qHTS assay to identify small molecule antagonists of the glucocorticoid receptor (GR) signaling pathway (AID 720692; active = well fitted inhibition curve with a large enough effect in the signal ratio in the repeat runs, not every such curve was filed as active; inconclusive = weak or mixed curves, or effect the other way; inactive = no such curve, though single readings can be large or run the other way; the % refers to the signal ratio)
# Glucocorticoid receptor (Homo sapiens), sequence (P04150 whole entry, looked up): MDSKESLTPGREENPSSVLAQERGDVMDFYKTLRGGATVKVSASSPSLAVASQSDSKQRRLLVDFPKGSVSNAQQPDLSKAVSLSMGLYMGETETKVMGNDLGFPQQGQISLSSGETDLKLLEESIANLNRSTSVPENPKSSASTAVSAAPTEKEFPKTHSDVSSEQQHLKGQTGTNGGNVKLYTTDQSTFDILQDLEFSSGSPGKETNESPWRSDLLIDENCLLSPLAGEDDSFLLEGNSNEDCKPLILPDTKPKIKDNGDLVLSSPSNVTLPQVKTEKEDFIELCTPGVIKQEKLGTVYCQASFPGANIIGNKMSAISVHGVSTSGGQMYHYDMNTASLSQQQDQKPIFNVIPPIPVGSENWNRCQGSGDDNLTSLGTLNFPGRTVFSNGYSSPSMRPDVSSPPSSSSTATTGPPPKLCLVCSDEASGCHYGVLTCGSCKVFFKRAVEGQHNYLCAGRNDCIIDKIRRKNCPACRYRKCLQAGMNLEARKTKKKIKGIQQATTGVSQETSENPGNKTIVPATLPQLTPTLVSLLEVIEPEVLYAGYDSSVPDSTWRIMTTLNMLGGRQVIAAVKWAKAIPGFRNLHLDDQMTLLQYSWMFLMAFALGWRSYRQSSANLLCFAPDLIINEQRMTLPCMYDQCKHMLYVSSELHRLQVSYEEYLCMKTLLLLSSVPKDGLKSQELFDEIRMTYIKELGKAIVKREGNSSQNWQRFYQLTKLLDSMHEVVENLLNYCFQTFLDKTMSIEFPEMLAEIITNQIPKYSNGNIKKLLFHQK
# Summary of the method: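 HeLa GR-bla cells; cmpd + dex 5 nM final, 18 h 37 C; LiveBLAzer B/G FRET substrate 2 h RT; fluorescence intensity read. Antagonist mode, qHTS.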
# [19] = biological target: Glucocorticoid receptor (Homo sapiens) (UniProt P04150); experiment: qHTS assay to identify small molecule agonists of the glucocorticoid receptor (GR) signaling pathway (AID 720691; active = well fitted activation curve with a large enough effect in the signal ratio in the repeat runs, not every such curve was filed as active; inconclusive = weak or mixed curves, or effect the other way; inactive = no such curve, though single readings can be large or run the other way; the % refers to the signal ratio; also: potency is read from the fitted curve at half-maximal effect)
# Summary of the method: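 Fluorescence intensity from LiveBLAzer B/G FRET substrate (2 h, room temperature) reports beta-lactamase expression driven by the glucocorticoid response element in GR-bla HeLa cells after 18 h compound exposure at 37 C.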
# [20] = qHTS assay for small molecule disruptors of the mitochondrial membrane potential (AID 720635)
# Summary of the method: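 HepG2 cells exposed to compound 1 hr at 37C, then Mito-MPS dye 30 min. Ratio read of aggregate (540/590 nm) versus monomer (490/535 nm) fluorescence.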
Structure (SMILES),Potency [1],Potency [2],Potency [3],Potency [4],outcome [5],outcome [6],outcome [7],outcome [8],outcome [9],outcome [10],outcome [11],outcome [12],outcome [13],outcome [14],outcome [15],outcome [16],outcome [17],Potency [18],Potency [19],Potency [20]
C=C[Si](OC(C)=O)(OC(C)=O)OC(C)=O,inactive,inactive,inactive,inactive,inactive,inactive,inactive,inactive,inactive,inactive,inactive,inactive,inactive,inactive,inactive,inactive,–,–,–,–
Cc1ccc(C(=O)c2ccccc2)cc1,inactive,inactive,inactive,inactive,inactive,inactive,–,inactive,inactive,inactive,inactive,inactive,inactive,inactive,–,inactive,inactive,inactive,–,–
[K+],inactive,inactive,inactive,inactive,inactive,inactive,inactive,inactive,inactive,inactive,inactive,inactive,inactive,inactive,inactive,inactive,–,inactive,–,–
OCCc1ccccn1,inactive,inactive,inactive,inactive,inactive,–,inactive,inactive,inactive,–,inactive,inactive,inactive,inactive,–,inactive,inactive,inactive,inactive,–
CCCCCC(=O)OCCc1ccccc1,inactive,inactive,inactive,inactive,inactive,inactive,inactive,inactive,inactive,inactive,inactive,inactive,inactive,inactive,inactive,inactive,–,inactive,–,–
CC(C)=CCC/C(C)=C/C#N,inactive,inactive,inactive,inactive,inactive,–,inactive,inactive,inactive,inactive,inactive,inactive,inactive,inactive,inactive,inactive,inactive,inactive,inactive,–
C[C@@H]1C[C@H]2[C@@H]3C[C@H](F)C4=CC(=O)C(Cl)=C[C@]4(C)[C@@]3(F)[C@@H](O)C[C@]2(C)[C@@]1(O)C(=O)CO,inactive,inactive,inactive,inactive,inactive,inactive,inactive,inactive,inactive,inactive,inactive,inactive,inactive,inactive,–,inactive,–,–,15.1 nM [inconclusive] (active),–
CC1=NN(c2cc(S(=O)(=O)O)ccc2Cl)C(=O)C1N=Nc1ccccc1 (centres undefined),inactive,inactive,inactive,–,inactive,inactive,inactive,inactive,–,inactive,inactive,inactive,inactive,inactive,–,inactive,inactive,inactive,–,–
C=C(C)C(=O)OCC1CCCO1 (centres undefined),inactive,inactive,inactive,–,inactive,inactive,–,inactive,inactive,inactive,inactive,–,inactive,inactive,inactive,inactive,inactive,inactive,–,inactive
CN(C)[C@@H]1C(=O)C(C(=O)NCN2CCCC2)=C(O)[C@@]2(O)C(=O)C3=C(O)c4c(O)cccc4[C@@](C)(O)C3C[C@@H]12 (some centres undefined),inactive,inactive,inactive,–,inactive,–,–,inactive,–,inactive,inactive,inactive,inactive,inactive,–,–,inactive,inactive,inactive,inactive
CC(CC=O)CC(C)(C)C (centres undefined),inactive,inactive,inactive,–,inactive,–,inactive,inactive,inactive,inactive,inactive,inactive,inactive,inactive,inactive,–,inactive,–,–,inactive
CC1OC1C1CCC2(C)OC2C1 (centres undefined),inactive,inactive,inactive,–,inactive,–,inactive,inactive,inactive,inactive,inactive,inactive,inactive,inactive,inactive,inactive,inactive,inactive,inactive,–
Nc1ccn([C@@H]2O[C@H](CO)[C@@H](O)C2(F)F)c(=O)n1,106 nM (active),inactive,–,inactive,inactive,–,inactive,inactive,–,inactive,inactive,inactive,inactive,inactive,inactive,inactive,–,–,–,–
Nc1ccccn1,inactive,–,inactive,inactive,inactive,inactive,–,inactive,inactive,inactive,inactive,inactive,inactive,inactive,–,inactive,inactive,inactive,inactive,–
O=C1NC(=O)C2CC=CCC12 (centres undefined),inactive,–,inactive,inactive,inactive,–,inactive,inactive,inactive,inactive,inactive,inactive,inactive,inactive,–,–,inactive,inactive,inactive,–
O=C1CCCCCCCCCCCCCCO1,inactive,inactive,inactive,–,inactive,inactive,inactive,inactive,inactive,–,inactive,–,inactive,inactive,inactive,inactive,inactive,inactive,inactive,inactive
